# Test results taken from PubChem BioAssay AID1645838 (ICCB-Longwood Screening Facility, Harvard Medical School, 2021).
# Out of some 2,000 compounds screened, about 100 (5%) were called active. The sample holds actives, similar compounds and a random draw of the others, so the mix is not that of the screen. Rule as the data show it: active = z-score above about 2; inactive = the rest. Residues, ends and D or L forms follow the SMILES beside them. *: point of attachment. Cbz = O=C(OCc1ccccc1)*
# Assay: modulators of mitochondrial supercomplex assembly, cell-based, luminescence, Hoechst nuclei count (AID 1645838);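 also: control cybrid cells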;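 as to z-score: higher means more mitochondrial supercomplex formation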
# Details: Cells, luminescence/Hoechst cell count ratio, supercomplex reporter; for z-score: stronger effect = higher value; for cell count: measured here: cell number, Hoechst nuclei count
# [1] = library stock concentration (final well concentration not given) 46 uM
# [2] = library stock concentration (final well concentration not given) 80 uM
# [3] = library stock concentration (final well concentration not given) 400 uM
# [4] = library stock concentration (final well concentration not given) 2 mM
# [5] = library stock concentration (final well concentration not given) 10 mM
# [6] = library stock concentration (final well concentration not given) 278 uM
# [7] = library stock concentration (final well concentration not given) 1.67 mM
compound,measurement,setting,value
CCCCCCCCCCCCCCCCSC[C@H](COP(=O)([O-])OCC[N+](C)(C)C)NC(=O)CCCCCCCCCCCCCCC,z-score,,-0.387 (inactive)
same,cell count,,5820
C#CCC(Cc1cnc2nc(N)nc(N)c2n1)c1ccc(C(=O)NC(CCC(=O)O)C(=O)O)cc1 (centres undefined),outcome,library stock 278 µM,inactive; censored for cell count
same,outcome,library stock 1.67 mM,inactive; censored for cell count
same,outcome,library stock 10 mM,inactive; censored for cell count
same,z-score,[1],1.41 (inactive)
same,cell count,[1],2070
CCCCCCCCCCCCCCC(=O)N[C@H]1CCOC1=O,outcome,,inactive; censored for cell count
CSCCC(NC(=O)C(CC(C)C)NC(=O)CNC(=O)C(NC(=O)C(Cc1ccccc1)NC(=O)C(CO)NC(=O)C(CC(=O)O)NC(=O)[C@H](NC(=O)C(CCCCN)NC(=O)C(N)Cc1cnc[nH]1)C(C)O)C(C)C)C(N)=O (some centres undefined),z-score,[2],-0.214 (inactive)
same,z-score,[3],-0.449 (inactive)
same,z-score,[4],-0.151 (inactive)
same,z-score,[5],-0.389 (inactive)
same,cell count,[2],6630
same,cell count,[3],6610
same,cell count,[4],6500
same,cell count,[5],6040
Cn1ncnc1C1c2n[nH]c(=O)c3cc(F)cc(c23)NC1c1ccc(F)cc1 (centres undefined),outcome,library stock 10 mM,inactive; censored for cell count
same,z-score,[2],1.87 (inactive)
same,z-score,[3],3.69 (active)
same,z-score,[4],6.89 (active)
same,cell count,[2],3700
same,cell count,[3],2650
same,cell count,[4],1700
CC#C[C@]1(O)CC[C@@H]2[C@@H]3CCC4=CC(=O)CCC4=C3C(c3ccc(N(C)C)cc3)C[C@@]21C (some centres undefined),z-score,[2],-0.535 (inactive)
same,z-score,[3],-0.414 (inactive)
same,z-score,[4],-0.596 (inactive)
same,z-score,[5],-0.985 (inactive)
same,cell count,[2],5620
same,cell count,[3],5640
same,cell count,[4],5480
same,cell count,[5],4850
Cc1cc(C)cc(NC(=O)Nc2ccc(S(N)(=O)=O)cc2)c1,z-score,[2],-0.282 (inactive)
same,z-score,[3],-0.269 (inactive)
same,z-score,[4],-0.436 (inactive)
same,z-score,[5],-0.561 (inactive)
same,cell count,[2],5270
same,cell count,[3],5260
same,cell count,[4],5280
same,cell count,[5],5230
CCCCCC(=O)CC[C@H]1[C@H](O)CC(=O)[C@@H]1CCCCCCC(=O)O,z-score,,3.62 (active)
same,cell count,,3870
CCCCCC(=O)CC[C@H]1[C@H](O)CC(=O)[C@@H]1C/C=C\CCCC(=O)O,z-score,,0.0242 (inactive)
same,cell count,,5260
CCCCC[C@@H](O)CC[C@H]1[C@H](O)CC(=O)[C@@H]1CCCCCCC(=O)O,z-score,,0.414 (inactive)
same,cell count,,5360
CCCCC[C@H](O)/C=C/[C@@H]1[C@@H](C/C=C\CCCC(=O)NCCO)[C@@H](O)C[C@H]1O,z-score,,-0.4 (inactive)
same,cell count,,5500
COc1ccc(C2(O)CCC(N3CCC(NC(=O)CNC(=O)c4cccc(C(F)(F)F)c4)C3)CC2)cn1 (centres undefined),z-score,[2],0.226 (inactive)
same,z-score,[3],0.00991 (inactive)
same,z-score,[4],-0.208 (inactive)
same,z-score,[5],-0.124 (inactive)
same,cell count,[2],5820
same,cell count,[3],5470
same,cell count,[4],6300
same,cell count,[5],5360
CC(C)CC(C=O)NC(=O)C(CC(C)C)NC(=O)C(CC(C)C)NC(=O)OCc1ccccc1 (stereo not drawn) (Cbz-Leu-Leu-Leu-aldehyde; configuration not given here),outcome,library stock 1.67 mM,inactive; censored for cell count
same,outcome,library stock 10 mM,inactive; censored for cell count
same,z-score,[1],-0.417 (inactive)
same,z-score,[6],-0.122 (inactive)
same,cell count,[1],6590
same,cell count,[6],5640
Cc1cc(N2CCOCC2)cc2[nH]c(-c3c(NCC(O)c4cccc(Cl)c4)cc[nH]c3=O)nc12 (centres undefined),z-score,[2],0.23 (inactive)
same,z-score,[3],0.0421 (inactive)
same,z-score,[4],0.963 (inactive)
same,z-score,[5],5.5 (active)
same,cell count,[2],5280
same,cell count,[3],5710
same,cell count,[4],4590
same,cell count,[5],1770
CCCCC[C@H](O)/C=C/[C@H]1[C@H](O)CC(=O)[C@@H]1C/C=C/CCCC(=O)O,z-score,,0.327 (inactive)
same,cell count,,4880
CC(C)=CCC/C(C)=C/CC/C(C)=C/CC[C@]1(C)CCc2c(C)c(O)c(C)c(C)c2O1,z-score,,-0.823 (inactive)
same,cell count,,5060
NS(=O)(=O)OCC1CC(n2ccc3c(NC4CCc5ccccc54)ncnc32)CC1O (centres undefined),outcome,library stock 1.67 mM,inactive; censored for cell count
same,outcome,library stock 10 mM,inactive; censored for cell count
same,z-score,[1],1.02 (inactive)
same,z-score,[6],4.89 (active)
same,cell count,[1],5390
same,cell count,[6],2380
CCCCC[C@H](O)/C=C/[C@H]1CC[C@@H](O)[C@@H]1C/C=C\CCCC(=O)O,z-score,,-0.672 (inactive)
same,cell count,,5720
NCc1cccc2ccncc12,z-score,,-0.00644 (inactive)
same,cell count,,5160
CCCCC/C=C/C=C1/C=CC(=O)[C@@H]1CCCCCCC(=O)O,z-score,,-0.804 (inactive)
same,cell count,,5740
CN1c2ccc([N+](=O)[O-])cc2N=C(c2ccc(C(=O)O)cc2)c2cc3c(cc21)C(C)(C)CCC3(C)C,z-score,[1],-0.143 (inactive)
same,z-score,[6],-0.194 (inactive)
same,z-score,[7],-0.234 (inactive)
same,z-score,[5],-0.264 (inactive)
same,cell count,[1],5860
same,cell count,[6],5990
same,cell count,[7],5440
same,cell count,[5],4270
O=C(O)c1ccc2nc(-c3cc(Cl)cc(Cl)c3)oc2c1,z-score,[1],0.415 (inactive)
same,z-score,[6],0.328 (inactive)
same,z-score,[7],0.106 (inactive)
same,z-score,[5],0.34 (inactive)
same,cell count,[1],6810
same,cell count,[6],6930
same,cell count,[7],7500
same,cell count,[5],7380
Nc1ccc(O)c(C(=O)O)c1,z-score,,-0.67 (inactive)
same,cell count,,5710
O=C(O)c1cc2ccccc2c(Cc2c(O)c(C(=O)O)cc3ccccc23)c1O,z-score,[2],-0.00825 (inactive)
same,z-score,[3],0.355 (inactive)
same,z-score,[4],0.379 (inactive)
same,z-score,[5],0.06 (inactive)
same,cell count,[2],4700
same,cell count,[3],4390
same,cell count,[4],4510
same,cell count,[5],4530
O=C(O)c1cc(O)c2ccccc2c1O,z-score,[1],0.31 (inactive)
same,z-score,[6],1.17 (inactive)
same,z-score,[7],0.601 (inactive)
same,z-score,[5],2.64 (active)
same,cell count,[1],6560
same,cell count,[6],6080
same,cell count,[7],6240
same,cell count,[5],3940
